The values below come from PubChem BioAssay (Tox21).

Where “and” joins values, the source holds several entries; their conditions need not be identical. Identical values can stand only once. Records with an inconclusive call do not appear. Unmarked numbers belong to inactive results. Calls of active or inactive are those of the source. The call rests on the fitted dose curve; in most records, active means well fitted activation curve with a large enough effect in the repeat runs; inconclusive means weak or mixed curves; inactive means flat fitted curve, though single readings scatter.
On the % scale 0 is the no-effect control and ±100 the full control effect; potency means the concentration at half of the fitted maximal effect.

The nature of the experiment: A CellTox Green Cytotoxicity Assay to monitor cytotoxicity in HEK293 cells - 24 hour (AID 1224875). Further: nearly all actives have a fitted effect of over 45% in size. The settings on record: CellTox Green fluorescence; series mostly up to 76.8 µM; activity change: at the top concentration. The text has this: National Center for Advancing Translational Sciences [NCATS]
NIH Chemical Genomics Center [NCGC]
U.S. Environmental Protection Agency [EPA]
National Institutes of Environmental Health Sciences [NIEHS]
National Toxicology Program [NTP]
Cell-based models are critical for drug discovery. Determining the natural cytotoxic effects resulting from test compounds is an essential research activity. A CellTox Green Cytotoxicity Assay to monitor cytotoxicity in real time of continues cell culture during 40 hours of the compound treatment was used to screen Tox21 10K library compounds in Hek293 cells. CellTox Green Cytotoxicity Assay is a nonlytic, homogeneous, biofluorescent method to measure cytotoxicity in cell culture after experimental manipulation. The assay system uses a proprietary asymmetric cyanine dye that is excluded from viable cells but preferentially stains the dead cell's DNA. […] Viable cells produce no appreciable increases in fluorescence. Therefore, the fluorescence signal produced by the binding interaction with dead cell DNA is proportional to cytotoxicity.
The mixture of Hek293 cell suspension and reagents were dispensed at 600cells/6 ul/well in 1536-well tissue culture treated black solid bottom plates using a Multidrop dispenser. After the assay plates were incubated at a 37 C/5% CO2 incubator for 5 hours, 23 nL of compounds dissolved in DMSO, positive and negative controls was transferred to the assay plate by a pintool work station. The plates were incubated at 37 C for 40 hours. The fluorescence intensity were measured at 0h, 8h, 16h, 24h, 32h and 40h time points using ViewLux plate reader during compound treatment.
Turning to `CC(C)=CCCC(C)O` (stereo not given), the “activity change” value was 21.8%. On the same count and under the same terms, the value for `CCCCCCS` was -3.55%; that for `CC1CNCC(C)O1` (stereo not given) was -3.84%; that for `O=C(Nc1ccc(Cl)cc1)Nc1ccc(Cl)c(C(F)(F)F)c1` was 26.4% [at 35.3 µM, hits give high values]. Still for that read-out and setting: the value for `CCCCCCCOC(=O)c1ccccc1C(=O)OCCCCCCC` was -2.01%. Same read-out and setting: the value for `CC(C)c1ccccc1N` was 3.43%. On to `Clc1ccc(C(Cn2ccnc2)OCc2c(Cl)cccc2Cl)c(Cl)c1` (stereo not given), for which the “activity change” value is 28.2% [at 35.3 µM, hits give high values].

For `Cc1cc(=O)[nH]c(=O)[nH]1`, the “activity change” value was -3.39%. Take `CCCCCCC(C)OC(=O)COc1nc(F)c(Cl)c(N)c1Cl` (stereo not given): the “activity change” value is 17.4%.

Turning to `C[C@@]12C(=O)OC(=O)[C@]1(C)C1CCC2O1`, the “activity change” value is -0.452% [at 35.3 µM, hits give high values].

Take `C=CC(C)C#N` (stereo not given): the “activity change” value was -8.33%.

For the molecule `CCN(CC)CCNc1ccc(CO)c2sc3ccccc3c(=O)c12`, the “activity change” value was 0.573% [at 35.3 µM, hits give high values].

As to `CC(C)=CC1CC(C)CCO1` (stereo not given), the “activity change” value was -2%. For the molecule `OCCN1CN(CCO)CN(CCO)C1`, the “activity change” value was 2.73%. The same measure, in the same setting: then `Clc1nc2ccccc2s1`, with 2.11%; and `COc1ccccc1C=O`, with 20%; and `CC(C)N=C(N)/N=C(\N)Nc1ccc(Cl)cc1`, with -0.86% [at 35.3 µM, hits give high values]. Consider `CCCCCCCCCCCCCCCCCO`, for which the activity change was -19.9% [at 15.8 µM, hits give high values]. Same read-out and setting: the value for `CN(C)c1ccc(N=NS(=O)(=O)O)cc1` was -4.12%. Still for that read-out and setting: the value for `CCCC(O)C(O)CO` (stereo not given) was 0.51%. In the case of `CCCCCCCC/C=C\CCCCCCCC(=O)N(C)CC(=O)O`, the Potency was 34.7 µM (active).

Take `CCCCCCCCCCCCOC(=O)c1cc(O)c(O)c(O)c1`: the Potency was 54.7 µM (active) and 49 µM (active). For `CCCCOCC`, the “activity change” value is 14.5%. Still for that read-out and setting: then `COc1cc(C=C2CCC/C(=C\c3ccc(O)c(OC)c3)C2=O)ccc1O`, with -0.537% [at 35.3 µM, hits give high values]. `COCC(=O)O[C@]1(CCN(C)CCCc2nc3ccccc3[nH]2)CCc2cc(F)ccc2[C@@H]1C(C)C`: the Potency is 21.3 µM (active). For `C=CCCCCCCC=C`, the “activity change” value is -1.01%. Still for that read-out and setting: then `ClC/C=C\CCl`, with -3.08%; and `CCOC(=O)C1=C(C)NC(C)=C(C(=O)OCC)C1c1ccccc1/C=C/C(=O)OC(C)(C)C`, with -13.1% [at 35.3 µM, hits give high values]. Take `NC(=O)c1nc(-c2cccc(-c3cc(F)ccc3OCC(F)(F)C(F)(F)F)c2)n[nH]1`: the “activity change” value was 28.2%.

Regarding `O=c1cccc[nH]1`, the “activity change” value was 0.435%. Take `COC(=O)NCCC[Si](OC)(OC)OC`: the “activity change” value is -2.84%. For the molecule `c1ccc(Sc2ccccc2)cc1`, the “activity change” value was 14.6%. The same measure, in the same setting: then `CC(C)=CCCC(C)CCOC(=O)C(C)C` (stereo not given), with -15.4%.

As for `C[Si](C)O[Si](C)C`, the “activity change” value is 12.8%.

With `COc1ccc2sc(C(=O)Nc3nnn[nH]3)c(OC(C)C)c2c1`, the “activity change” value was -0.0033%. On the same count and under the same terms, the value for `O=C(O)CC(=O)O` was -0.39%.

As for `CC(=O)Nc1ccc(O)cc1`, the Potency result was “inactive”. Take `CCOB(OCC)OCC`: the “activity change” value was -24.5%.

Regarding `CCCCCCCCC(C)=O`, the “activity change” value was -13.9%. Still for that read-out and setting: then `CCN1CCN(c2cc(-c3ccc(F)cc3)c3c(n2)CCCCCC3)CC1`, with 2.45% [at 15.8 µM, hits give high values].
